Values joined by “and” are separate entries in the source; they are usually repeats but may differ in a detail not shown here. Identical values can stand only once. Inconclusive results are not listed. Active and inactive are the calls of the source. The call rests on the fitted dose curve; in most records, active means well fitted inhibition curve with a large enough effect; inconclusive means small, poorly fitted or top-dose-only effect; inactive means flat fitted curve, though single readings scatter.
What was measured:
[1] = tested on: N140; experiment: qHTS profiling for inhibitors of Plasmodium falciparum proliferation (AID 504749); further: potency means the concentration at half of the fitted maximal effect; conditions: P. falciparum in erythrocytes, SYBR Green DNA, 72 h; series mostly up to 28.7 µM
In short: (§1)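 In a 72 h erythrocytic culture (37 C, humidified, 5% CO2) at 2.5% hematocrit and 0.3% starting parasitemia, compounds were tested; SYBR Green I in detergent lysis buffer stained parasite DNA overnight.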

[2] = tested on: P93_24; experiment: as above; conditions: P. falciparum in erythrocytes, SYBR Green DNA, 72 h; series mostly up to 28.7 µM
In short: as §1

[3] = tested on: P94_40; experiment: as above; conditions: P. falciparum in erythrocytes, SYBR Green DNA, 72 h; series mostly up to 28.7 µM
In short: as §1

[4] = tested on: PAD; experiment: as above; conditions: P. falciparum in erythrocytes, SYBR Green DNA, 72 h; series mostly up to 28.7 µM
In short: as §1

[5] = tested on: PC15; experiment: as above; conditions: P. falciparum in erythrocytes, SYBR Green DNA, 72 h; series mostly up to 28.7 µM
In short: as §1

[6] = tested on: PC26; experiment: as above; conditions: P. falciparum in erythrocytes, SYBR Green DNA, 72 h; series mostly up to 28.7 µM
In short: as §1

[7] = tested on: PC49; experiment: as above; conditions: P. falciparum in erythrocytes, SYBR Green DNA, 72 h; series mostly up to 28.7 µM
In short: as §1

[8] = tested on: SC27B; experiment: as above; conditions: P. falciparum in erythrocytes, SYBR Green DNA, 72 h; series mostly up to 28.7 µM
In short: as §1

[9] = tested on: TAB109; experiment: as above; conditions: P. falciparum in erythrocytes, SYBR Green DNA, 72 h; series mostly up to 28.7 µM
In short: as §1

[10] = tested on: TAB113; experiment: as above; conditions: P. falciparum in erythrocytes, SYBR Green DNA, 72 h; series mostly up to 28.7 µM
In short: as §1

[11] = tested on: TAB165; experiment: as above; conditions: P. falciparum in erythrocytes, SYBR Green DNA, 72 h; series mostly up to 28.7 µM
In short: as §1

[12] = tested on: W2; experiment: as above; conditions: P. falciparum in erythrocytes, SYBR Green DNA, 72 h; series mostly up to 28.7 µM
In short: as §1

[13] = tested on: CRL-7250; experiment: Cytotoxic Profiling of Annotated Libraries Using Quantitative High-Throughput Screening (AID 1296008); conditions: Five cell lines viability, CellTiter-Glo ATP luminescence, 48-72 h; max response: stronger effect = lower value; further: potency means the concentration at half of the fitted maximal effect; on max response: on the % scale 0 is the no-effect control and ±100 the full control effect
In short: (§2)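 Cytotoxicity was measured as CellTiter-Glo ATP luminescence, read after 10 min at room temperature. Compound treatment of the cells lasted 48 or 72 hr at 37 degrees Celsius in a qHTS format.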

[14] = tested on: HaCat; experiment: as above; conditions: Five cell lines viability, CellTiter-Glo ATP luminescence, 48-72 h; max response: stronger effect = lower value
In short: as §2

[15] = tested on: KB-3-1; experiment: as above; conditions: Five cell lines viability, CellTiter-Glo ATP luminescence, 48-72 h; max response: stronger effect = lower value
In short: as §2

[16] = tested on: NIH3T3; experiment: as above; conditions: Five cell lines viability, CellTiter-Glo ATP luminescence, 48-72 h; max response: stronger effect = lower value
In short: as §2

[17] = tested on: HACAT; experiment: qHTS assay to identify novel small-molecules to repurpose for Merkel cell carcinoma treatment (AID 1296009); conditions: MCC and control cell lines, CellTiter-Glo viability, 72 h; at 44.8 µM (top of the series) unless noted
In short: (§3)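 Cell viability measured by CellTiter-Glo following 72 hr compound treatment at 37 degree celsius, with NPC and MIPE libraries tested in 8- and 11-point concentration series.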

[18] = tested on: HEK293T; experiment: as above; conditions: MCC and control cell lines, CellTiter-Glo viability, 72 h; at 44.8 µM (top of the series)
In short: as §3

[19] = tested on: HEK293; experiment: Cytotoxic Profiling of Annotated Libraries Using Quantitative High-Throughput Screening (AID 1296008); conditions: Five cell lines viability, CellTiter-Glo ATP luminescence, 48-72 h; max response: stronger effect = lower value; further: potency means the concentration at half of the fitted maximal effect; on max response: on the % scale 0 is the no-effect control and ±100 the full control effect
In short: as §2

[20] = tested on: CRL-7250; experiment: qHTS assay to identify novel small-molecules to repurpose for Merkel cell carcinoma treatment (AID 1296009); conditions: MCC and control cell lines, CellTiter-Glo viability, 72 h; at 44.8 µM (top of the series) unless noted
In short: as §3
Further: nearly all actives have a fitted effect of over 60% in size.

O=C(O)c1nn(Cc2ccc(Cl)cc2Cl)c2ccccc12
inactive: Potency [1] | Potency [2] | Potency [3] | Potency [4] | Potency [5] | Potency [6] | Potency [7] | Potency [8] | Potency [9] | Potency [10] | Potency [11] | Potency [12] | max response [13] -5.04% and -7.58% | max response [14] -0.99% | outcome [14] | max response [15] 4.9% and -9.13% | max response [16] -6.41% | outcome [16] | outcome [17] | outcome [18]

CCc1ccc(C2CCNCC2)cc1
inactive: outcome [13] | max response [19] -21.3% | outcome [14] | max response [16] 1.66% | outcome [20] | outcome [17]

COCC(=O)N(c1c(C)cccc1C)C(C)C(=O)OC (stereo not drawn)
inactive: Potency [5] | Potency [6] | Potency [7] | Potency [8] | Potency [10] | Potency [12] | max response [13] 1.66% | max response [14] 3.69% | max response [15] -13.6% | outcome [16]

CCCCCCCCC(=O)NCc1ccc(O)c(OC)c1
inactive: Potency [1] | Potency [2] | Potency [3] | Potency [4] | Potency [5] | Potency [6] | Potency [7] | Potency [8] | Potency [9] | Potency [10] | Potency [11] | Potency [12] | max response [13] -16.7% | max response [14] -25.6% | max response [15] -3.93% | max response [16] -70.4%

CCN(CC)Cc1nccn1-c1ccc([N+](=O)[O-])cc1C(=O)c1ccccc1Cl
inactive: max response [13] -12.2% | outcome [14] | max response [15] -4.42% | max response [16] -7.47% | outcome [17]

CN(C)C(=O)Oc1cc(OC(=O)N(C)C)cc(C(O)CNC(C)(C)C)c1 (stereo not drawn)
inactive: max response [13] -6.2% | outcome [14] | max response [15] -2.49% | max response [16] -1.01% | outcome [17]

CCC1(CC)C(=O)NC(=O)NC1=O
inactive: Potency [1] | Potency [2] | Potency [3] | Potency [4] | Potency [5] | Potency [6] | Potency [7] | Potency [8] | Potency [9] | Potency [10] | Potency [11] | max response [13] -2.88% | outcome [14] | max response [15] -1.45% | outcome [16] | outcome [17]

Oc1c(Br)cc(Br)cc1Br
inactive: Potency [1] | Potency [2] | Potency [3] | Potency [4] | Potency [5] | Potency [6] | Potency [7] | Potency [8] | Potency [9] | Potency [10] | Potency [11] | Potency [12] | max response [13] -10.6% | max response [14] -13% | max response [15] -5.6% | max response [16] -1.39%

C[C@H](CN1CCOCC1)C(C(=O)N1CCCC1)(c1ccccc1)c1ccccc1
inactive: max response [13] -21.1% | max response [14] -13.3% | max response [15] 1.9% | max response [16] -7.32%

C[C@]12C=CC(=O)C=C1CC[C@@H]1[C@@H]2CC[C@@]2(C)[C@H]1CC[C@]2(C)O
inactive: Potency [1] | Potency [2] | Potency [3] | Potency [4] | Potency [5] | Potency [7] | Potency [8] | Potency [9] | Potency [10] | Potency [11] | Potency [12] | max response [13] -25.8% | max response [14] -43.5% | max response [15] -13.2% | max response [16] -13.6%

C[N+](C)(C)CCOC(=O)C(O)(c1ccccc1)c1ccccc1
inactive: Potency [1] | Potency [2] | Potency [3] | Potency [4] | Potency [5] | Potency [6] | Potency [7] | Potency [8] | Potency [9] | Potency [10] | Potency [11] | Potency [12] | max response [13] 1.11% | max response [14] 1.68% | max response [15] -1.19% | max response [16] 2.06%

Cc1cccc(Cc2cnc[nH]2)c1C
inactive: max response [13] -4.56% | max response [14] -10% | max response [15] -11.3% | max response [16] -2.68%

COc1ccc(C(=O)N2CCCC2=O)cc1
inactive: Potency [1] | Potency [2] | Potency [3] | Potency [4] | Potency [5] | Potency [6] | Potency [7] | Potency [8] | Potency [9] | Potency [10] | Potency [11] | Potency [12] | max response [13] -4.75% and 1.19% | max response [14] -10.2% and -4.53% | max response [15] -8.06% | max response [16] -15.7% and -0.26% | outcome [18]

CCN(CC)CCOC(=O)C(C)(c1ccccc1)c1ccccc1
active: Potency [12] 1350 nM
inactive: max response [13] -0.0825% | outcome [14] | max response [15] -6.01% | max response [16] 1.33% | outcome [17]

COc1cc(N)c(Cl)cc1C(=O)NC1CN2CCC1CC2 (stereo not drawn)
inactive: max response [13] -0.63% | max response [14] -3.99% | max response [15] 8.72% | outcome [16]

O=C(N[C@@H]1N=C(c2ccccc2F)c2cccc3c2N(CC3)C1=O)c1cc2ccccc2[nH]1
active: Potency [16] 4320 nM
inactive: max response [13] -34.1% | max response [14] -2.29% | max response [15] -13.9%

OC(c1ccccc1)(c1ccccc1)C1CCNCC1
inactive: Potency [1] | Potency [2] | Potency [3] | Potency [4] | Potency [6] | Potency [8] | Potency [9] | Potency [10] | Potency [11] | Potency [12] | max response [13] 4.48% | max response [14] -12.8% | max response [15] -11.7% | max response [16] -1.52%

— PubChem BioAssay (NCATS)
